Cycloheximide cs = counter-screen for Shiga toxin inhibitors: cycloheximide protein synthesis inhibition; max response, %; cell reporter, cycloheximide protein synthesis inhibition counterscreen; 300,000 tested, 12% active; AID 2314; in the data active = max response mostly above about 13%, no sharp cut-off; inactive = mostly below about 14%; also: read at 38.3 µM for the half of the compounds with a filed dose; 0% is about no effect
HCMV inh = blocks human cytomegalovirus replication; HFF cells, HCMV-luciferase reporter, 72 h; stronger effect = lower value; 410,000 tested, 4.5% active; activity change, negative = inhibition, % at 57.5 µM; in the data active = activity change below about -60%; inconclusive = no clear call, values can overlap the other calls; inactive = above about -39%; also: % is scaled to controls: 0 for no effect and ±100 for the full control effect
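Two-dose cell screen: HFF monolayers treated with compounds and infected with luciferase-expressing HCMV at 1 PFU/cell, 72 h at 37C, then lysed for luciferase measurement.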
Pf growth 96h = P. falciparum growth inhibition at 96 hour, primary screen for plastid delayed-death inhibitors; Potency, µM (series often up to 28.7 µM), for inactives: at the highest dose activity change, negative = inhibition, actives largely listed as inhibitors; P. falciparum luciferase reporter growth, 96 h; 320,000 tested, 6.9% active; AID 504834; also: potency is read from the fitted curve at half-maximal effect; % is scaled to controls: 0 for no effect and ±100 for the full control effect
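Delayed-death screen, second-generation endpoint: infected erythrocytes, 2% hematocrit, 0.05% parasitemia final; 96 hours at 37 C, 5% CO2; luciferase detection reagent; luminescence decrease equals reduced growth.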
Pf growth 48h = inhibits P. falciparum growth in the first generation, 48 h; 310,000 tested, 5.9% active; P. falciparum luciferase growth in erythrocytes, 48 h; Potency, µM (highest dose often 28.7 µM), without a hit: at the highest dose activity change, negative = inhibition, actives largely listed as inhibitors; also: potency is read from the fitted curve at half-maximal effect; % is scaled to controls: 0 for no effect and ±100 for the full control effect
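Luminescence readout; reporter = integrated firefly luciferase in P. falciparum. RBC culture at 2% hematocrit, 0.1% parasitemia final, 37 C/5% CO2; decreased signal taken as growth inhibition.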
Shiga inhibitor = blocks Shiga toxin action in Vero cells; Vero cells, Shiga toxin protein synthesis inhibition reporter; AID 2315; inhibition, % at 38.7 µM; 290,000 tested, 9.2% active; in the data active = inhibition mostly above about 28%, no sharp cut-off; inactive = mostly below about 43%; also: 0% is about no effect
HCV inh = HCV inhibition | Huh7.5.1 HCVcc-Cre infection, luciferase reporter, 44 h | Potency, µM (highest dose often 41.8 µM), for the others: at the top dose activity change, negative = inhibition, usual class: inhibitors | 340,000 tested, 3.4% active | AID 651820; also: potency is read from the fitted curve at half-maximal effect; % is scaled to controls: 0 for no effect and ±100 for the full control effect
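After 44 h co-culture of compound, cells and HCVcc-Cre (~0.5 moi), substrate is added for 15 min at room temperature and luciferase measured over 15 sec. Cells were seeded at 1,000/well and pre-cultured 4 h.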
Active calls of the source: *; ? = inconclusive; · = no result given. This is a sample that favours compounds with a hit; in the whole collection about 21% have one here. Unless noted, calls follow the shape of the dose curve; as a rule, active = well fitted inhibition curve with a large enough effect; inconclusive = small, poorly fitted or top-dose-only effect, or another doubt; inactive = no such curve, though single readings can be large or run the other way.

SMILES	Cycloheximide cs	HCMV inh	Pf growth 96h	Pf growth 48h	Shiga inhibitor	HCV inh
O=C(N/N=C/c1cn(-c2ccccc2)nc1-c1ccc2c(c1)OCCO2)c1ccncc1	29.2*	2.4	111.8%	134.1%	49.6*	-3.0%
CC1CCc2nc(NC(=O)COc3ccc(C(C)(C)C)cc3)sc2C1 (stereo not drawn)	·	-35.7	·	·	·	·
Cc1cc(OCCN2CCCCCC2)ccc1[N+](=O)[O-]	1.5	-9.9	25.4%	4.3%	-3.0	?
O=C(NC(=S)NC(CO)c1ccccc1)c1ccc(F)cc1 (stereo not drawn)	1.2	-15.1	0.0%	0.9%	-4.3	8.7%
CC(NC(=O)CCNC(=O)c1ccc(Br)cc1)c1ccc(-n2ccnc2)cc1 (stereo not drawn)	·	-35.9	-23.1%	?	·	0.0%
Cc1ccc2[nH]c3c(NCc4ccco4)ncnc3c2c1	18.8*	-93.6*	?	?	87.0*	11.2µM*
CN(C)c1ccc(/C=C2\C(=O)Nc3ccccc32)c2ccccc12	-2.5	·	·	·	-1.9	·
C[C@@H]1CN([C@H](C)CO)C(=O)CCCn2nncc2CO[C@@H]1CN(C)S(=O)(=O)c1ccccc1	·	28.4	·	·	·	·
C=CCn1c(-c2cc3c(s2)CCC(CC)C3)n[nH]c1=S (stereo not drawn)	23.7*	?	40.4%	18.0%	36.1	1.3%
COCCCn1c(SCC(=O)Nc2ccc(C(C)=O)cc2)nc2ccccc2c1=O	44.6*	46.8	-5.0%	?	79.8*	-8.6%
COc1ccc(C2=Nn3c(nnc3-c3cc(OC)cc(OC)c3)SC2)cc1	9.4	·	·	·	7.1	·
COc1ccc([C@@H]2[C@@H]3C(=O)N(C(C)(C)C)C(=O)[C@@H]3[C@]3(Cc4ccc(Cl)cc4)C(=O)N(c4ccc(OC)cc4)C(=O)N23)cc1	·	10.1	13.1µM*	?	·	5.6%
Cc1oc2ccc(O)c(CN3CCOCC3)c2c1C(=O)Nc1cccc(C(F)(F)F)c1	·	6.8	·	·	·	·
COc1ccc2c(=O)cc(-c3ccncc3)oc2c1OC	·	-38.3	·	·	·	11.2µM*
Nc1nc(Nc2ccccc2)nc(N2CCOCC2)c1[N+](=O)[O-]	7.9	-4.7	?	-26.9%	-1.6	0.2%
O=C(c1cc2ccccc2o1)N1CCCC1	13.3	15.8	147.0%	14.4%	5.6	-11.3%
Cc1cc(C)n2cc(CSc3ccc(Cl)cc3)nc2n1	27.0*	?	-3.6%	29.6%	49.3*	-5.7%
COc1cccc(C(=O)Nc2ccc3[nH]c(=O)[nH]c3c2)c1OC	8.4	17.8	50.8%	39.2%	54.2*	22.9%
C#CCOc1ccc(CNC[C@H]2O[C@@H](n3cnc4c(N)ncnc43)[C@H](O)[C@@H]2O)cc1	·	-24.6	·	·	·	11.0%
COc1ccc(C(=O)OC(C)C(=O)NC(C)CCc2ccccc2)c(OC)c1 (stereo not drawn)	-1.5	-14.1	-12.2%	-16.9%	-5.3	-16.4%
COC(=O)Cn1cnc2ccccc2c1=O	3.9	65.5	·	·	-15.2	10.7%
CC1(C(=O)Nc2ccc(Cl)c(C(F)(F)F)c2)Cc2c(-c3ccc(C(N)=O)cc3)ccnc2O1 (stereo not drawn)	·	-61.7*	·	·	·	·
CCOc1ccc(Oc2ccc(C(F)(F)F)cc2NC(=O)C2=COCCO2)cc1	·	-12.7	?	14.7µM*	·	-17.0%
Cc1cc2nc(-c3ccc(SCc4ccc(C#N)cc4)nc3)[nH]c2cc1C	15.0	?	7.38µM*	?	20.0	11.2µM*
COCCCNC(=O)c1ccc2nc3ccccc3c(=O)n2c1	12.9*	10.8	·	43.3%	-1.1	13.5%
SMILES	Cycloheximide cs	HCMV inh	Pf growth 96h	Pf growth 48h	Shiga inhibitor	HCV inh
O=C(N/N=C/c1ccccn1)C1CC1	-4.4	-12.9	25.1%	·	-14.3	-5.7%
Cc1ccc2c(CC(=O)Nc3c(C(=O)Nc4cccc(Cl)c4)oc4ccccc34)coc2c1C	·	39.4	·	·	·	·
COc1ccc(NC(=O)c2cc3ccccc3cc2OC)cc1OC	14.9*	-1.0	?	-7.1%	22.8	11.2µM*
Cc1ccc2c3c([nH]c2c1C)-c1nonc1CC3	20.1*	28.8	-31.0%	244.7%	43.9*	?
COc1cccc(C(=O)Nc2ccc(N(C)C)cc2)c1OC	39.4*	91.8	·	0.0%	124.3*	-2.7%
Cc1nnc2c(N3CCN(CCO)CC3)nc3ccccc3n12	0.7	44.9	13.1µM*	-24.5%	-6.6	-0.5%
O=C(N/N=C/c1ccccn1)c1ccc(NC(=O)c2ccccc2Cl)cc1	0.9	-0.3	-13.4%	-24.5%	5.8	?
O=C1C=C(NC2CCCCC2)CCC1	·	-3.1	13.1µM*	13.1µM*	·	30.9%
O=C(Cn1c(=O)n(Cc2ccco2)c(=O)c2cccnc21)Nc1ccccc1F	·	5.6	·	·	·	·
Cc1sc2ncnc(SCC(=O)Nc3nc(-c4ccc(F)c(F)c4)cs3)c2c1C	6.4	-16.3	11.2%	6.3%	-7.0	?
CCC1CSC(Nc2ccc(C(=O)/C=C/c3ccc(Br)cc3)cc2)=N1 (stereo not drawn)	48.9*	-35.8	?	?	56.9*	?
Cc1noc(C)c1CCC(=O)NC1CCCN(Cc2ccc(CC(C)C)cc2)C1 (stereo not drawn)	8.7	0.0	-12.6%	-18.8%	-3.8	?
CCCCNC(=O)Cn1c(=O)c2c(ncn2CCC(C)C)n(Cc2ccccc2)c1=O	-5.5	-30.0	2.33µM*	?	-0.9	8.8%
O=C(c1ccc(Br)cc1)c1cn[nH]c1-c1ccccc1O	14.1	20.1	-19.9%	-34.5%	45.1	-2.1%
O=C(O)/C(=C\c1cccs1)c1ccc(F)cc1	9.9	-23.6	12.6%	-38.6%	-5.5	7.4%
Fc1ccc(CSc2ncnc3nc[nH]c23)cc1	-0.4	23.9	-2.1%	6.8%	13.1	-11.9%
O=c1cnn(-c2ccc(Cl)cc2Cl)c(-c2ccccc2)c1	-1.5	77.7	?	·	-14.2	?
Cc1ccc(S(=O)(=O)NCc2cc(=O)n(C)c(=O)n2C)cc1C	-1.0	-11.4	47.2%	24.3%	3.6	16.6%
COc1ccccc1O	4.7	32.1	36.2%	43.0%	-3.4	-5.9%
O=C(COc1cccc2ccccc12)N1c2ccccc2CCc2ccccc21	-2.3	7.9	?	10.4µM*	-21.2	?
CS(=O)(=O)N1CCN(c2ccc(NC(=S)NC(=O)c3cccs3)cc2)CC1	16.1*	-31.0	-15.8%	25.8%	17.0	-27.0%
FC(F)(F)c1ccccc1N/N=C/c1cccnc1	22.5	1.4	?	?	27.0	-3.8%
CCS(=O)(=O)N1Cc2ccccc2CC1C(=O)Nc1ccc(NC(C)=O)cc1 (stereo not drawn)	-1.2	-0.8	·	-4.3%	2.3	13.7%
Cc1cccc(NC(=O)CSc2nc3ccccc3c(=O)n2C)c1	-1.3	?	?	14.7µM*	1.8	10µM*
COCCNC(=O)c1cc2sccc2n1C	-0.2	9.1	13.2%	15.5%	-2.0	-7.6%
CCOc1cc(/C=N/NC(=O)c2ccc(CN3CCOCC3)cc2)ccc1OC	2.0	-25.7	23.1%	-3.3%	-10.0	?

Bioassay records: PubChem BioAssay, National Center for Advancing Translational Sciences (NCATS)
